Assay results published in PubChem BioAssay AID720504 (National Center for Advancing Translational Sciences (NCATS), 2013).
Screen size: about 360,000 compounds; about 10,000 (2.8%) were called active. Roughly 4% stayed inconclusive and do not appear here. What follows is part of a selection rich in actives, with near analogues and random picks from the rest. Values without a mark were called inactive. The call rests on the fitted dose curve; in most records, active means well fitted inhibition curve with a large enough effect; inconclusive means small, poorly fitted or top-dose-only effect; inactive means flat fitted curve, though single readings scatter.

These compounds were tested against Serine/threonine-protein kinase PLK1 (Homo sapiens) (UniProt P53350) (assay: qHTS for Inhibitors of PLK1-PDB (polo-like kinase 1 - polo-box domain): Primary Screen). Conditions: Plk1 PBD binding of FITC phosphopeptide, fluorescence polarization.
Further: nearly all actives have a fitted effect of over 65% in size.
On the % scale 0 is the no-effect control and ±100 the full control effect; potency means the concentration at half of the fitted maximal effect.
Wherever max response, negative = inhibition is given: series mostly up to about 57 µM.

Sequence of Serine/threonine-protein kinase PLK1 (Homo sapiens) (P53350 whole entry, looked up, the tested form may be a part): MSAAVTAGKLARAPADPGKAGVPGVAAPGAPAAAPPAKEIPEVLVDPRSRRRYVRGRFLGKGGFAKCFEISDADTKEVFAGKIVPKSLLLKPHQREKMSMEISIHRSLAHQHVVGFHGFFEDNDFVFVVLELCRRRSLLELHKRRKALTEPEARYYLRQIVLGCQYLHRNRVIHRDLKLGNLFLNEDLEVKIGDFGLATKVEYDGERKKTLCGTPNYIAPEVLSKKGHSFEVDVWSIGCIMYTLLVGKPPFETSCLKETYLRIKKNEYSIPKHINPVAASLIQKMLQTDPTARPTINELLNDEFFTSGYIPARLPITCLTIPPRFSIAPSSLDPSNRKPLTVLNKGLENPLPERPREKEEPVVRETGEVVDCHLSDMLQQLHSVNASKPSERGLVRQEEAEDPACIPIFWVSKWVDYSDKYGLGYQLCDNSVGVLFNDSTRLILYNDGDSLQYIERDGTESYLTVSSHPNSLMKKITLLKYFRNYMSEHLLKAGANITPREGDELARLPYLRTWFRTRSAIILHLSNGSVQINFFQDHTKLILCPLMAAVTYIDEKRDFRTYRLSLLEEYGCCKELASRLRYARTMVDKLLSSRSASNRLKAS

| Structure (SMILES) | max response, negative = inhibition | Potency |
| --- | --- | --- |
| CCCCCCNC(=O)O[C@]12C[C@@H](C(=O)OC)[C@@H](C(=O)OC)C[C@@]1(O)CN(S(=O)(=O)c1ccc(C)cc1)C2 | -1.62% | – |
| C=CCOc1ccc(/C=N/n2cncn2)cc1OC | -1.5% | – |
| OC[C@@H]1CN(Cc2ccc(-c3ccccc3)cc2)C[C@H](n2cnc3c(NC4CCCC4)ncnc32)O1 | 4% | – |
| CC(C)c1ccc(NC(=S)NNc2ccc(Cl)c(C(=O)O)c2)cc1 | – | 23.8 µM (active) |
| COc1c(C)cc(C(O)c2ncc(-c3cccc(C(F)(F)F)c3)[nH]2)cc1C (stereo not drawn) | -6.75% | – |
| COc1ccc(NC(=O)N(C)C[C@H]2Oc3ncc(C#C[C@@H](C)O)cc3C(=O)N([C@H](C)CO)C[C@H]2C)cc1 | -0.325% | – |
| CCCOc1ccc(C2C(C(=O)c3ccc(C)o3)=C(O)C(=O)N2CCCn2ccnc2)cc1 (stereo not drawn) | – | 23.8 µM (active) |
| O=C(COC(=O)c1ccc(O)cc1)Nc1nccs1 | -1.48% | – |
| O=C(CCN1CCN(c2ccccc2)CC1)NNC(=S)Nc1ccccc1 | 2.64% | – |
| CS(=O)(=O)C1=NN2C(=N)/C(=C\c3ccc(OCCOc4ccccc4)cc3)C(=O)N=C2S1 | – | 26.7 µM (active) |
| O=C(NCCS(=O)(=O)N1CCN(c2ccccc2)CC1)c1ccco1 | -3.4% | – |
| CCc1nc2c(OCc3ccc(C(F)(F)F)cc3)cccn2c1N(C)C(=O)CC(C)C | 0.499% | – |
| CCOC(=O)C1(C)CCCN(C(=O)c2ccc(F)c(Cl)c2)C1 (stereo not drawn) | -9.56% | – |
| COc1ccc(C(=O)NNC(=O)c2cc(C)[nH]n2)cc1 | -5.72% | – |
| CCOC(=O)C1CCCN(C(=O)c2cc(-c3cccs3)oc2C)CC1 (stereo not drawn) | -3.67% | – |
| CNS(=O)(=O)c1ccc2c(c1)[nH]c(=S)n2C | -13.6% | – |
| Cc1cccc(NC(=O)c2cc(S(=O)(=O)N3CCC4(CC3)OCCO4)ccc2F)c1 | – | 26.7 µM (active) |
| Cc1cccc(-n2c(N)c(C(=O)N3CCN(C)CC3)sc2=S)c1 | – | 1.89 µM (active) |
| Cc1cccc(N2CCN(C(=O)C3CCN(S(=O)(=O)c4cnc[nH]4)CC3)CC2)c1C | 3.15% | – |
| COc1ccc(CNC(=O)COC(=O)C(CCSC)N2C(=O)c3ccccc3C2=O)cc1 (stereo not drawn) | -13.1% | – |
| CCC(CC)C(C(=O)NC1CCCC1)N1CCN(c2cc(C)nc3ccccc23)CC1 (stereo not drawn) | -1.11% | – |
| COc1ccc(NC2CCCN(C(=O)c3ccccc3-c3ncc[nH]3)C2)cc1 (stereo not drawn) | -9.12% | – |
| COc1ccc(S(=O)(=O)NC(=O)C2(C)CCN2C(=O)COc2ccc(Cl)cc2)cc1 (stereo not drawn) | -3.35% | – |
| CCCNC(=O)c1cc(C2CCCCN2S(=O)(=O)c2ccc(C#N)cc2)on1 (stereo not drawn) | 6.75% | – |
| O=C(Nc1ccc(Cl)cn1)c1ccccc1-c1ccccc1 | -6.02% | – |
| C#CCOc1ccc(/C=C2/C(=O)NN(c3ccccc3)C2=O)cc1OC | – | 18.9 µM (active) |
| OC[C@H]1O[C@@H](c2nc(-c3nc(-c4ccc(F)cc4)no3)cs2)[C@H](O)[C@@H](O)[C@H]1O | -9.06% | – |

| Structure (SMILES) | max response, negative = inhibition | Potency |
| --- | --- | --- |
| Cc1ccc(-c2nc3ccc(Br)cn3c2Cc2ccccc2C(F)(F)F)cc1 | -28.5% | – |
| O=C(NNC(=O)c1ccccc1[N+](=O)[O-])Nc1ccccc1C(F)(F)F | -9.97% | – |
| COc1ccc(CCCNC(=O)C2Cc3c(-c4cccc(C(N)=O)c4)ccnc3O2)cc1 (stereo not drawn) | -3.93% | – |
| O=C(O)c1ccc(NC(=O)c2cn(-c3ccccc3)nc2-c2ccc(Cl)cc2)cc1 | – | 26.7 µM (active) |
| Cc1cc(C)c(C#N)c(SCc2ccc3c(c2)OCO3)n1 | -1.63% | – |
| COC(=O)[C@]12CCCCC=C1N(Cc1ccccc1)C(=O)[C@H](CC(=O)NCc1ccc(C)o1)C2 | -1.64% | – |
| COc1ccc(-c2nc3ccc(Br)cn3c2Cc2ccc(C)cc2)cc1OC | -11% | – |
| COc1ccc(Cl)cc1-n1c(=S)sc2c(=O)n(-c3ccc(F)cc3)c(SCC(=O)O)nc21 | – | 23.8 µM (active) |
| O=C1[C@H]2[C@@H](c3ccc(C(F)(F)F)cc3)N[C@]3(CCCN(Cc4ccc(Cl)cc4)C3=O)[C@H]2C(=O)N1Cc1ccccc1 | -4.13% | – |
| O=C(NCc1ccc(F)cc1)c1cc(C2CCCCN2C(=O)C2CCCCC2)on1 (stereo not drawn) | 2.6% | – |
| O=C(O)C1CCCN1c1nc(Cl)ccc1[N+](=O)[O-] (stereo not drawn) | -5.29% | – |
| CC(=O)Nc1ccc(C=CC(=O)c2ccc([N+](=O)[O-])cc2)cc1 | -8.08% | – |
| CCOC(=O)Cc1csc(NC(=O)CSc2nc(C)cc(=O)[nH]2)n1 | – | 11.9 µM (active) |
| COc1ccc(N)c(C)c1 | -0.841% | – |
| CCOc1ccc(C2C(C#N)=C(N)N(N(C)C)C3=C2C(=O)CCC3)cc1 (stereo not drawn) | -4.98% | – |
| CC(C)c1ccc2c(c1)c(SC(C)(C)C)c(CC(C)(C)C(=O)O)n2Cc1ccc(Cl)cc1 | – | 16.8 µM (active) |
| CCOc1ccc(CCN2C(=O)C(=O)N([C@@H](CC(C)C)CN3CCC[C@H]3CN3C(=O)C(=O)NC[C@@H]3Cc3ccccc3)C[C@@H]2CC(C)C)cc1 | -0.137% | – |
| CCNC(=O)C1(C)CCCN(C(=O)c2ccc3ccccc3n2)C1 (stereo not drawn) | -13.8% | – |
| C[C@H]1CN([C@@H](C)CO)C(=O)c2cc(Br)cnc2O[C@H]1CN(C)S(=O)(=O)c1cccs1 | -9.15% | – |
| COC(=O)c1cccc(N2C(=O)C3C4C=CC(CC4)C3C2=O)c1 (stereo not drawn) | -4.67% | – |
| Cc1cn([C@H]2C[C@H](O)[C@@H](CNC(=O)[C@H](N)Cc3cccnc3)O2)c(=O)[nH]c1=O | -0.77% | – |
| CC1CCN(C(=O)c2ccc(S(=O)(=O)Cc3cc(F)ccc3F)c([N+](=O)[O-])c2)CC1 | – | 15 µM (active) |
| CCc1nc2c(OCCOc3ccccc3)cccn2c1N(C=O)Cc1ccc(OC)cc1 | -6.91% | – |
| C[C@H]1CN([C@@H](C)CO)C(=O)CCCn2cc(nn2)CO[C@@H]1CN(C)C(=O)Nc1ccccc1 | -14% | – |
| CN(CCc1ccccn1)C(=O)c1ccc(OC2CCN(Cc3ccccn3)CC2)cc1 | 5.54% | – |
| COCC(=O)N(C)C[C@H]1Oc2cc(Br)ccc2S(=O)(=O)N([C@H](C)CO)C[C@H]1C | 4.87% | – |
